SW480 rerep: inducers of DNA re-replication in SW480 colon cancer cells; SW480 DNA re-replication, Hoechst DNA content imaging, 48 h; Potency, µM (series often up to 46.1 µM), most hits filed as activators; actives 1.8% (n = 340,000); note: nearly all actives have a fitted effect of over 55% in size
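SW480 cells exposed to compounds for 48 hr at 37 C, 5% CO2, then Hoechst-stained 40 min. Nuclear DNA content imaged by fluorescence scanning (405 nm excitation, 500-530 nm emission); re-replication scored as increased high-intensity nuclei.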
MCF10A rerep: inducers of DNA re-replication in MCF 10A breast cells | MCF 10A DNA re-replication, Hoechst nuclear intensity, 48 h | Potency, µM (titrated, usually from 46.1 µM), actives largely listed as activators | actives 2.9% (n = 350,000) | AID 624296; note: nearly all actives have a fitted effect of over 50% in size
RORgamma inh: inhibitors of mouse ROR gamma transcriptional activity. Drosophila S2 Gal4-RORgamma UAS-luciferase reporter, 20 h. Potency, µM (series often up to 53.6 µM), most hits filed as inhibitors. actives 5.4% (n = 310,000). AID 2551; note: nearly all actives have a fitted effect of over 60% in size
Target sequence (P51450 whole entry, looked up, the tested form may be a part): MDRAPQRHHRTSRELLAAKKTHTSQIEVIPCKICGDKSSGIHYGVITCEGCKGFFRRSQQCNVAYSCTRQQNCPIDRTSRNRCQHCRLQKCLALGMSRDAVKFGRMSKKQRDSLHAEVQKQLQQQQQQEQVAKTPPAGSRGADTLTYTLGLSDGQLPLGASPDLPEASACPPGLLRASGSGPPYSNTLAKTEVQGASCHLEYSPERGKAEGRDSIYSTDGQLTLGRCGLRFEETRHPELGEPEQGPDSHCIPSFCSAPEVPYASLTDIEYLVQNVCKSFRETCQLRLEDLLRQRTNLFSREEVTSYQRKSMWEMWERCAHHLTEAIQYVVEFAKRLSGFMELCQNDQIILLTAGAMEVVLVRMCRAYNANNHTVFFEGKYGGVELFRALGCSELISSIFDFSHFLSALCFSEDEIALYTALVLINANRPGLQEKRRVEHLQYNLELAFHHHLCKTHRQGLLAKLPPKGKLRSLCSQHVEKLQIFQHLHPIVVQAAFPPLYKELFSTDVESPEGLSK
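ROR gamma transcriptional activity was tracked as Gal4-UAS luciferase output in stably transfected Drosophila Schneider cells, with compound added 1 hr before 700 uM copper sulfate induction and a 20 hr ambient-temperature incubation.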
BCR signal inh: chronic active BCR signaling inhibition. ABC-DLBCL IkBa-CBG/CBR reporter, luminescence ratio, 4 h. Potency, µM (series often up to 46.1 µM), usual class: inhibitors. actives 0.05% (n = 340,000). AID 493014; active = well fitted inhibition curve with a large enough effect in the signal ratio, with a control signal flat, not every such curve was filed as active; inconclusive = small, poorly fitted or top-dose-only effect, or effect the other way, or a change in a side signal; the % refers to the signal ratio
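TMD8 human ABC-DLBCL cells with doxycycline-inducible IκBα–green luciferase fusion and unfused red luciferase, in 0.5% FBS medium; compounds up to 46 uM, 4 h at 37C. Green/red luminescence ratio, filter-overlap corrected, fitted to concentration-response curves.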
Giardia kill: Giardia lamblia killing | Giardia lamblia trophozoite viability | activity change, % at 7.66 µM, hits read low | actives 0.15% (n = 340,000) | AID 540267; in the data active = activity change below about -80%; inconclusive = between about -30% and that limit;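 note: parasites exposed to compound for two days anaerobically before the ATP read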
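Trophozoite viability was measured as ATP-dependent luminescence, read 15-30 min after reagent addition. Before that, parasites at 100 cells/well were exposed to compounds for 48 h, anaerobically, at 37 deg C.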
VP16 counter: inhibits Gal4-VP16 luciferase reporter, ROR gamma counter-screen; actives 3.5% (n = 310,000); Potency, µM (titrated, usually from 53.6 µM), actives largely listed as inhibitors; Drosophila S2 Gal4-VP16 UAS-luciferase, luminescence, 20 h; AID 2546;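 note: Gal4-VP16 expression switched on by copper sulfate through the metallothionein promoter; nearly all actives have a fitted effect of over 50% in size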
Large screens that a line does not name were inactive. In the library only some 8.3% were active in any assay of this set; here they are far more common. Unless noted, calls come from the whole dose curve; as a rule, active = well fitted curve in the direction sought with a large enough effect; inconclusive = small, poorly fitted or top-dose-only effect, or another doubt; inactive = no such curve, though single readings can be large; an effect the other way counts as inactive or inconclusive.

Cc1ccc(NCc2n[nH]c(=S)n2Cc2ccccc2)cc1Cl	RORgamma inh 4µM, VP16 counter inconclusive
O=C(NCc1ccccn1)C1(C(F)(F)F)C/C(=C\Cc2ccccc2)CCCO1 (stereo not drawn)	none (no result: SW480 rerep, MCF10A rerep, BCR signal inh)
COc1cccc2cc(C(=O)Nc3ccccc3C)/c(=N/O)oc12	SW480 rerep inconclusive, BCR signal inh inconclusive
NC(=O)c1ccc(-n2nnnc2SCc2ccccc2)cc1	SW480 rerep inconclusive
O=C(c1ccc([N+](=O)[O-])cc1)N1CCc2ccccc2C1	none
CN(C(=O)COc1ccc(Cl)cc1Cl)C1(C)CCS(=O)(=O)C1 (stereo not drawn)	none (no result: RORgamma inh, VP16 counter)
N#CC(c1ccc(Cl)cc1)c1nc2ccccc2nc1C(F)(F)F (stereo not drawn)	MCF10A rerep inconclusive, RORgamma inh inconclusive, VP16 counter 10µM
CCOC(=O)c1[nH]c(C)c(C(=O)c2ccc(C)cc2)c1C	SW480 rerep 5.2µM, MCF10A rerep 1.5µM, BCR signal inh inconclusive
O=C(O)c1nn(-c2ccccc2)nc1-c1nn(-c2ccccc2)nc1C(=O)O	VP16 counter inconclusive
COc1ccc(S(=O)(=O)N2CCN(CC(=O)Nc3c(C)n[nH]c3C)CC2)cc1OC	none (no result: RORgamma inh, VP16 counter)
CC(C)NC(=O)CCCOc1ccc(Cl)cc1Cl	none
O=C(O)c1cccnc1SC1CC(=O)N(c2ccccc2)C1=O (stereo not drawn)	none
CC(Oc1ccc(Cl)cc1)C(=O)Nc1nccs1 (stereo not drawn)	RORgamma inh 14.1µM, BCR signal inh inconclusive
COc1ccc(NC(=O)c2ccccc2SC)c(OC)c1	none
CCOC(=O)C1=CN(Cc2cccc(F)c2)S(=O)(=O)NC1CCc1ccccc1 (stereo not drawn)	MCF10A rerep 15µM (no result: RORgamma inh, VP16 counter)
Cc1ccc(Nc2ncnc3sc(C)c(C)c23)cc1C	SW480 rerep inconclusive, BCR signal inh inconclusive
CC(=O)Nc1sc(C)c(C)c1C(=O)OCC(=O)Nc1cccc(C)c1	SW480 rerep inconclusive, MCF10A rerep 8.2µM (no result: RORgamma inh, VP16 counter)
CC1=NN(c2ccccc2)C(=O)/C1=C\c1sccc1C	MCF10A rerep inconclusive, RORgamma inh inconclusive
COc1cc(CC(=O)NCc2ccc3c(c2)OCO3)cc(OC)c1OC	BCR signal inh inconclusive
CCOC(=O)COc1cccc2c(=O)n(CC(=O)NCc3ccc(F)cc3)ccc12	SW480 rerep inconclusive, MCF10A rerep inconclusive, BCR signal inh inconclusive
CC(Nc1nc(=S)nc(Nc2ccc(F)cc2)[nH]1)c1ccccc1 (stereo not drawn)	RORgamma inh inconclusive, VP16 counter inconclusive
COc1ccccc1NC(=O)N(Cc1ccco1)Cc1cc2ccc(C)c(C)c2[nH]c1=O	SW480 rerep 18.4µM, MCF10A rerep 7.31µM
CC(C)c1ccc(NC(=S)Nc2cccc3ccccc23)cc1	MCF10A rerep inconclusive, RORgamma inh 3.55µM, VP16 counter 7.08µM
Cc1csc(NC(=O)NCC2CCCC(CNC(=O)Nc3nc(C)cs3)C2)n1 (stereo not drawn)	MCF10A rerep inconclusive, BCR signal inh inconclusive
N/C(=N\N=C\c1ccc2c(c1)OCO2)SC1CC(=O)N(c2ccc(C(=O)O)cc2)C1=O (stereo not drawn)	none
O=C1NNC(c2ccccc2)=N/C1=C\c1ccco1	none
O=C(O)Cc1ccc(NC(=O)c2cnccn2)cc1	RORgamma inh 11µM, VP16 counter inconclusive
CCn1c(CCCCc2n[nH]c(=S)n2CC)n[nH]c1=S	MCF10A rerep inconclusive, RORgamma inh 5.6µM
CCC(=O)NC(c1ccc(Cl)cc1Cl)c1ccc2cccnc2c1O (stereo not drawn)	SW480 rerep 0.52µM, MCF10A rerep inconclusive, BCR signal inh inconclusive, VP16 counter inconclusive
CCNC(=O)COC(=O)c1[nH]c(C)c(C(=O)OC)c1C	none
CC1CN(c2nc3ccccc3cc2-c2ccccc2)CC(C)O1 (stereo not drawn)	MCF10A rerep 20.6µM, BCR signal inh inconclusive
Cc1nc2ccccn2c1-c1csc(Nc2cccc(C(=O)O)c2)n1	none
COc1ccccc1S(=O)(=O)Cc1ccc(C(=O)NCc2ccccc2)o1	none
CN(C)CC(CCC(CN(C)C)C(O)(c1ccccc1)c1ccccc1)C(O)(c1ccccc1)c1ccccc1 (stereo not drawn)	SW480 rerep inconclusive, MCF10A rerep 20.6µM, RORgamma inh inconclusive, BCR signal inh inconclusive, VP16 counter inconclusive
CSc1ccc(C(c2c(C(=O)O)[nH]c3ccccc23)c2c(C(=O)O)[nH]c3ccccc23)cc1	SW480 rerep inconclusive, MCF10A rerep 21µM, BCR signal inh inconclusive
COc1ccc(CCNC(=O)Cn2nc(C)n3nc(-c4ccccc4)cc3c2=O)cc1OC	none
Cc1cccc(C(=O)O/N=C(\N)Cc2ccc([N+](=O)[O-])cc2)c1	RORgamma inh inconclusive, VP16 counter inconclusive
Cc1ccc(O)c(Sc2cc(C)ccc2O)c1	MCF10A rerep inconclusive, RORgamma inh inconclusive, VP16 counter 13µM
O=C(CNC(=O)c1ccccc1O)N/N=C/c1cc(Br)ccc1OC(=O)/C=C/c1ccco1	SW480 rerep inconclusive, RORgamma inh 5.62µM, BCR signal inh inconclusive
CCCCNC(=O)c1ccc2c(c1)ncn2-c1cc(OC)ccc1OC	none (no result: SW480 rerep, MCF10A rerep, RORgamma inh, Giardia kill, VP16 counter)
Cc1nn(Cc2c(F)cccc2Cl)c(C)c1NC(=O)C1CC1	SW480 rerep 0.52µM
O=C(O)CCC/C=C\C[C@H]1C(=O)C[C@@H](O)[C@@H]1/C=C/[C@@H](O)CCc1ccccc1	none (no result: SW480 rerep, MCF10A rerep, BCR signal inh, Giardia kill)
c1csc(-c2csc3nc(CN4CCOCC4)nc(NCc4ccc5c(c4)OCO5)c23)c1	MCF10A rerep inconclusive, RORgamma inh 17.8µM, BCR signal inh inconclusive, VP16 counter inconclusive
Nc1c(Cl)ncnc1N/N=C/c1ccc(O)cc1	RORgamma inh 10µM, VP16 counter 12.6µM
C/C(CCc1ccc2c(c1)OCO2)=N\N=C(/N)SC1CC(=O)N(c2ccc(Cl)cc2)C1=O (stereo not drawn)	RORgamma inh 8.9µM, BCR signal inh inconclusive, VP16 counter inconclusive
Cc1cccc(Nc2nc(-c3c(C)nc4ccccn34)cs2)c1	SW480 rerep inconclusive, RORgamma inh 12.6µM, BCR signal inh inconclusive, VP16 counter inconclusive
Cc1ccc(Sc2c(C#N)c(-c3ccccc3)nn2C)cc1	SW480 rerep inconclusive, MCF10A rerep 6.5µM
CCOC(=O)N1CCc2cc(OC)c(OC)c3c2c1cc1cc(OC)c(OC)cc13	SW480 rerep 18.4µM, MCF10A rerep 14.6µM (no result: RORgamma inh, BCR signal inh, VP16 counter)
CN1CCN(c2ncncc2-c2cccnc2)CC1	none (no result: SW480 rerep, MCF10A rerep, BCR signal inh, Giardia kill)
Cc1ccccc1NC(=S)NC1CCCC1	RORgamma inh 7.94µM, BCR signal inh inconclusive, VP16 counter 8.91µM
CC1(C)C=Cc2cc(-c3coc4cc(O)cc(O)c4c3=O)cc(O)c2O1	MCF10A rerep 15µM (no result: RORgamma inh, BCR signal inh, VP16 counter)
Cc1ccc(C2(C(F)(F)F)NC(=O)N3N=C4CCCCCN4C3=C2C#N)cc1 (stereo not drawn)	SW480 rerep inconclusive

Screening results: PubChem BioAssay, National Center for Advancing Translational Sciences (NCATS)
